Experiments:
Assay in all cases: log2 ratio of Biotin-Ahx-Ub-VS probe labelling (fragment/DMSO); higher = less target engagement (more negative = stronger competition), active = hit call of the paper (q ≤ 0.05, log2 ratio ≤ -1)
Conditions in all cases: compound concentration: 200 uM; treatment time: 3 h
[1] = target: T1, OTUD6B (UniProt Q8N6M0)
T1 sequence (whole entry): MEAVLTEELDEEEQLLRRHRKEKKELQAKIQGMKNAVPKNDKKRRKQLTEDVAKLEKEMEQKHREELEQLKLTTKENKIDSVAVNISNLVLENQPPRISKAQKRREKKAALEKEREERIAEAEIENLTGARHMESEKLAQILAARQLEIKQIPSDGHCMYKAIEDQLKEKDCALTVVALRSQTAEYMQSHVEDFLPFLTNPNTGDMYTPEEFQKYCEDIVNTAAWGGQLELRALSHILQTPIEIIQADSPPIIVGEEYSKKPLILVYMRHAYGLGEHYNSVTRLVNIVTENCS
In short: (§1)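 Fragment (200 µM) or vehicle was incubated for 3 h with triplicate HEK293T lysate samples of 495 µg, which were then treated with Biotin-Ahx-Ub-VS at 0.5 µM final for 1 h. Labelled DUBs were enriched on NeutrAvidin, digested with LysC and trypsin, and analysed by diaPASEF LC-MS/MS. Values are average log2 fragment/vehicle ratios from an unpaired t-test on global-median-normalised Spectronaut label-free quantities, using proteins with ≥2 unique peptides.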

[2] = target: T2, OTUD7B (UniProt Q6GQQ9)
T2 sequence (whole entry): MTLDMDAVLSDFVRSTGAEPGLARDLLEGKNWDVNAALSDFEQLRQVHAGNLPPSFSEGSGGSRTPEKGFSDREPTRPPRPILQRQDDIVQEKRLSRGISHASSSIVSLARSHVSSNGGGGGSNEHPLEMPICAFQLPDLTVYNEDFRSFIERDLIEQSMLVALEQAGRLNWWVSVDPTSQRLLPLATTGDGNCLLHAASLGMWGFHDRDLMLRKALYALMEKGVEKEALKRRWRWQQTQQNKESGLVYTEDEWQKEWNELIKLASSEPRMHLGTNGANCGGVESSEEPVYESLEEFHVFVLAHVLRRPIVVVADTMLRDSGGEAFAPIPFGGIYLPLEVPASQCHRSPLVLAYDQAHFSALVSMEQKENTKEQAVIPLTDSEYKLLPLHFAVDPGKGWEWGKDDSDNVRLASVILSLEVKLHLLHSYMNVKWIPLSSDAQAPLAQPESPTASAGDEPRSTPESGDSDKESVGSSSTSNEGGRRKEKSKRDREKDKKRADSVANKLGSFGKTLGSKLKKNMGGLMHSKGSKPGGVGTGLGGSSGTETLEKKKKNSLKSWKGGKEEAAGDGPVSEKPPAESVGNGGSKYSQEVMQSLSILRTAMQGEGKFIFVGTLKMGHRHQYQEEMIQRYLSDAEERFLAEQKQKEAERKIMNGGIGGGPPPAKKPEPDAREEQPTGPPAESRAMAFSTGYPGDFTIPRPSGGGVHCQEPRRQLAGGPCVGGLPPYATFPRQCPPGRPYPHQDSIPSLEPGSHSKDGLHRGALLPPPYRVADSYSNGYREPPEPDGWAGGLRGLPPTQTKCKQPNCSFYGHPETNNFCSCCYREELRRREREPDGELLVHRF
In short: as §1

[3] = target: PRPF8 (UniProt Q6P2Q9)
In short: as §1

[4] = target: T3, PSMD7 (UniProt P51665)
T3 sequence (whole entry): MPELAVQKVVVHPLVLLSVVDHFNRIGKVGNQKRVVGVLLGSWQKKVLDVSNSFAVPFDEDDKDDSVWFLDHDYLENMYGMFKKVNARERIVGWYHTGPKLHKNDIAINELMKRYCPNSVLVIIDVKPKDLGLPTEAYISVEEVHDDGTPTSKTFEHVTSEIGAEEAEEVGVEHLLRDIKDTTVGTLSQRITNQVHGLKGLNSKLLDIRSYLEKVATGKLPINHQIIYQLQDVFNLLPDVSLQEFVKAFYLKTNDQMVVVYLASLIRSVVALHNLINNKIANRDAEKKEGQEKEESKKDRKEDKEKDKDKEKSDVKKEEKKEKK
In short: as §1

[5] = target: UCHL1 (UniProt P09936)
In short: as §1

[6] = target: T4, UCHL3 (UniProt P15374)
T4 sequence (whole entry): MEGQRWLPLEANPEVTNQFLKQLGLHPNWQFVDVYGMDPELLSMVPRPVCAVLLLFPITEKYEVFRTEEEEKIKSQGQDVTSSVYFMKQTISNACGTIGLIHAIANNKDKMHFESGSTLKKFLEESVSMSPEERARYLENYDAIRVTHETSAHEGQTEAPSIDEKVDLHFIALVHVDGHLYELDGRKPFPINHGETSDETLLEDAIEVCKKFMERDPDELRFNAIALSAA
In short: as §1

[7] = target: T5, UCHL5 (UniProt Q9Y5K5)
T5 sequence (whole entry): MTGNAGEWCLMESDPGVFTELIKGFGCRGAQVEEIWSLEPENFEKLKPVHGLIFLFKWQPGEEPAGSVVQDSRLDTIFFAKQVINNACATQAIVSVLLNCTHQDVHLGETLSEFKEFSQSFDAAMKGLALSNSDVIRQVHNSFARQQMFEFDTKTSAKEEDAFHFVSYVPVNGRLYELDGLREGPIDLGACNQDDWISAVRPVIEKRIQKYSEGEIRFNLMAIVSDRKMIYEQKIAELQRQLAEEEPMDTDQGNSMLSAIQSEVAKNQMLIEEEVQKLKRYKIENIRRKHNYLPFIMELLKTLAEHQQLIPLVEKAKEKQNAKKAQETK
In short: as §1

[8] = target: USP10 (UniProt Q14694)
In short: as §1

[9] = target: T6, USP15 (UniProt Q9Y4E8)
T6 sequence (whole entry): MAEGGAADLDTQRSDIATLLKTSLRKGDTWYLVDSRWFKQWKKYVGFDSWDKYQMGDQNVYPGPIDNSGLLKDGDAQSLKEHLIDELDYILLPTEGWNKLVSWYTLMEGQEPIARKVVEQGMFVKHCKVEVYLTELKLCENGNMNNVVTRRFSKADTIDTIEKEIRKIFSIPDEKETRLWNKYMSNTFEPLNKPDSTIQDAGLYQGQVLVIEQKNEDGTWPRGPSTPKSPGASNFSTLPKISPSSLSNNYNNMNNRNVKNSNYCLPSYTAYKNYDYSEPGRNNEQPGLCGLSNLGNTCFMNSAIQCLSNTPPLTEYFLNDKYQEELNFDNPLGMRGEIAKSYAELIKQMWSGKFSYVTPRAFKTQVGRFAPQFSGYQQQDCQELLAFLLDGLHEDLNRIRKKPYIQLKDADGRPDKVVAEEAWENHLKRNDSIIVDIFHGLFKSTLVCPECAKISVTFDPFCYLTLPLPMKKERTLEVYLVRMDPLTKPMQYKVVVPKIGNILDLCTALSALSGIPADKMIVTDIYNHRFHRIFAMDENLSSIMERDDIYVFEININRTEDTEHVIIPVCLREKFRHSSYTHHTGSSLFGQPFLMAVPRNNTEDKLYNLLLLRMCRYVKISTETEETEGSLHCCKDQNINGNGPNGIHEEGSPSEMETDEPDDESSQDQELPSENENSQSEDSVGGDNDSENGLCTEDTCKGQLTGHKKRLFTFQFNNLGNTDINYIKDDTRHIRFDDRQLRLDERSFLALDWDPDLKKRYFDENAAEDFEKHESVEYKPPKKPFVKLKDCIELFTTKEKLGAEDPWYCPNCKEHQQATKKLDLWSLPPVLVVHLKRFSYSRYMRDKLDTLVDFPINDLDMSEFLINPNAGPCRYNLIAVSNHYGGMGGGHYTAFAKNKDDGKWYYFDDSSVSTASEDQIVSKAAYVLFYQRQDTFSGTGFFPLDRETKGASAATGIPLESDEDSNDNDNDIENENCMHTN
In short: as §1

[10] = target: USP16 (UniProt Q9Y5T5)
In short: as §1

Measured: log2 ratio of Biotin-Ahx-Ub-VS probe labelling

Chain of USP16 (Q9Y5T5 whole entry, looked up): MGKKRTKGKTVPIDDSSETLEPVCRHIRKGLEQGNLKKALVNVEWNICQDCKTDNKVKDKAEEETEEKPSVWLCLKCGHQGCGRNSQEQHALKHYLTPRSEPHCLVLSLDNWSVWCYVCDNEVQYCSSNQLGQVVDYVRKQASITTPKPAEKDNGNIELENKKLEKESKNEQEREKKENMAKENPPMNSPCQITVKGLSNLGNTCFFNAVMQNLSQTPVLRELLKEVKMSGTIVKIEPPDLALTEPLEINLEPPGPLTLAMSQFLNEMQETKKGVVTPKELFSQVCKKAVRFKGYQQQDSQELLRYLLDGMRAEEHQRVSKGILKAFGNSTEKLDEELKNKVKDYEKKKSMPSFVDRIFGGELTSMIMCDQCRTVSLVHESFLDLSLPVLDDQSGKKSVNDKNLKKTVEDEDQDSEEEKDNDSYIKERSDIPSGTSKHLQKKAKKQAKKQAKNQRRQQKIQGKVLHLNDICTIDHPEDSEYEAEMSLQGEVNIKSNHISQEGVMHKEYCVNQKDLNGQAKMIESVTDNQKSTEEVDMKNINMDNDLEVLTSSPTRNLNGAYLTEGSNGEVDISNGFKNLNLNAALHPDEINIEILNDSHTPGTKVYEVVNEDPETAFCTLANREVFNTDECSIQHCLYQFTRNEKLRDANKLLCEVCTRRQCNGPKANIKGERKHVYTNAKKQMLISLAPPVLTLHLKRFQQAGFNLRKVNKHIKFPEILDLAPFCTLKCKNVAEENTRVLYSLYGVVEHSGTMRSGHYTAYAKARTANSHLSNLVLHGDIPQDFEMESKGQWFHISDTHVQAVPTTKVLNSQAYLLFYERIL
Chain of USP10 (Q14694 whole entry): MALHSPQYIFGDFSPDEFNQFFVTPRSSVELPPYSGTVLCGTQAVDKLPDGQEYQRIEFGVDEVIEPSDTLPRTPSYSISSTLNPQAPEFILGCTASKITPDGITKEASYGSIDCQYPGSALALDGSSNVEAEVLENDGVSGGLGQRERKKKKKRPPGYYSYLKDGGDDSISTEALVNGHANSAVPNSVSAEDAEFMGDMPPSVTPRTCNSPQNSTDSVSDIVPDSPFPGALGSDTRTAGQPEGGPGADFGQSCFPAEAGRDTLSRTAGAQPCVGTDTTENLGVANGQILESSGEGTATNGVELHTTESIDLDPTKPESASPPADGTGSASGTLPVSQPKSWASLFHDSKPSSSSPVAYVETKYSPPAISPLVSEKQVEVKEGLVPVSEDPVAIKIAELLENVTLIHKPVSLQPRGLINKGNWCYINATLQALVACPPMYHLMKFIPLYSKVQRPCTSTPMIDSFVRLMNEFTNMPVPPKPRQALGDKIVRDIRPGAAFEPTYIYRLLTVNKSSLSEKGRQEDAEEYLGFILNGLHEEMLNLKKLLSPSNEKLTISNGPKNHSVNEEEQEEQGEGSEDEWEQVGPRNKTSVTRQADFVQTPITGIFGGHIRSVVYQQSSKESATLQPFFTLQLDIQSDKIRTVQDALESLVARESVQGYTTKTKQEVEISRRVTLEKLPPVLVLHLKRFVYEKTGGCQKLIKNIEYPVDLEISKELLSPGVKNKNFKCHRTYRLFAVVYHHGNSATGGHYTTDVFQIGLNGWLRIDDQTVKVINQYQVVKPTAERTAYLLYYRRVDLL
Chain of UCHL1 (P09936 whole entry, looked up): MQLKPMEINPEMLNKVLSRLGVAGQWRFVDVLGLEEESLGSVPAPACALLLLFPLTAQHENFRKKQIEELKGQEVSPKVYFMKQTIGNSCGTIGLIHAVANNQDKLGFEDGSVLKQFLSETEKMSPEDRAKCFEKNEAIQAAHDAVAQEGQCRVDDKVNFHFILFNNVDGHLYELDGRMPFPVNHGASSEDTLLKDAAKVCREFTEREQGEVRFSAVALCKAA

Cc1ncsc1CCNC(=O)CCl
inactive: [1] 0.143 | [2] -0.157 | [3] 0.116 | [4] 0.433 | [6] 0.292 | [7] -0.131 | [8] 0.0995 | [9] 0.22 | [10] 0.106
active: [5] -1.31
